Experimental findings from the supplement of paper PMC4022240 are described below.

Common to all, as to assay: peptide microarray binding signal (635 nm), min-max normalized on array (fraction of array maximum); higher = stronger binding
Settings in all cases: peptide region: H2B 17-29

The target in assay [1] is T1, HaloTag-ATRX ADD domain (163-292).
T1 chain: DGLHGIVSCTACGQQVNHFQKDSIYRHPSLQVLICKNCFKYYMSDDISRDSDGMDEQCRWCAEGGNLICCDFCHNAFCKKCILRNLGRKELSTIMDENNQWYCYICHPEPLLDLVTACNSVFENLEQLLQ
As for the experimental part:
(§1)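 Histone 13-mer peptides were synthesized as cellulose conjugates with a C-terminal 20-atom PEG linker and printed in triplicate on nitrocellulose. The sequence given is the unmodified backbone; PTMs (Kme1/2/3, Kac, Sph/Tph, Rme/Rme2a/Rme2s, Rcit) are listed in the label and the 'peptide modifications' condition. Slides were probed at 4 °C for 1 h with biotin-labelled (HQ)5-HaloTag reader fusions (ATRX-ADD, ING2-PHD) then streptavidin-Alexa647, or with rabbit histone antibodies then anti-rabbit Alexa647. The mean 635 nm signal of the triplicate spots was scaled 0-1 between the lowest and highest values on each array.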

Assay [2] has as its target HaloTag-ING2 PHD (mouse Ing2 200-280). On the procedure: as §1
Assay [3] deals with anti-H3K4me3 antibody ab8580. On the procedure:
as §1

Assay [4] deals with anti-H3K9me3 antibody ab8898. On the procedure: as §1
Where [5] appears, read: peptide modifications: H2BK20ac H2BK23ac H2BK24ac H2BK27ac, binder concentration: 1:2,000 dilution.
[6] abbreviates: peptide modifications: H2BK20ac H2BK23ac H2BK24ac H2BK27ac, binder concentration: 1:10,000 dilution.
Setting [7] is: peptide modifications: H2BK20ac H2BK23ac H2BK24ac, binder concentration: 1:2,000 dilution.
[8] abbreviates: peptide modifications: H2BK20ac H2BK23ac H2BK24ac, binder concentration: 1:10,000 dilution.
Where [9] appears, read: peptide modifications: H2BK20ac H2BK23ac H2BK24ac H2BK27ac H2BK28ac, binder concentration: 1:2,000 dilution.
Where [10] appears, read: peptide modifications: H2BK20ac H2BK23ac H2BK24ac H2BK27ac H2BK28ac, binder concentration: 1:10,000 dilution.
[11] abbreviates: peptide modifications: H2BK20ac H2BK23ac H2BK28ac, binder concentration: 1:2,000 dilution.
Where [12] appears, read: peptide modifications: H2BK20ac H2BK23ac H2BK28ac, binder concentration: 1:10,000 dilution.
The mark [13] stands for this setting: peptide modifications: H2BK20ac H2BK23ac, binder concentration: 1:2,000 dilution.
The mark [14] stands for this setting: peptide modifications: H2BK20ac H2BK23ac, binder concentration: 1:10,000 dilution.

± gives the standard deviation.

For the molecule AVTKAQKKDGKKR [H2B 17-29 A V T Kac A Q Kac Kac D G Kac K R], the “peptide microarray binding signal” value in assay [1] (peptide modifications: H2BK20ac H2BK23ac H2BK24ac H2BK27ac, binder concentration: 50 nM) worked out at 0.00357 ± 0.00035; in assay [1] (peptide modifications: H2BK20ac H2BK23ac H2BK24ac H2BK27ac, binder concentration: 500 nM) it was 0.00643 ± 0.00011; in assay [2] (peptide modifications: H2BK20ac H2BK23ac H2BK24ac H2BK27ac, binder concentration: 10 nM), 0.00579 ± 0.00026; in assay [2] (peptide modifications: H2BK20ac H2BK23ac H2BK24ac H2BK27ac, binder concentration: 100 nM) it was 0.00702 ± 0.00069; in assay [3] (setting [5]) it was 0.00136 ± 0.0002; in assay [3] (setting [6]) it was 0.00131 ± 2.6e-05. Moreover, the “peptide microarray binding signal” value was 0.000982 ± 0.00011 in assay [4] (setting [5]) and 0.0011 ± 2.2e-05 in assay [4] (setting [6]).
AVTKAQKKDGKKR [H2B 17-29 A V T Kac A Q Kac Kac D G K K R]: the “peptide microarray binding signal” value in assay [1] (peptide modifications: H2BK20ac H2BK23ac H2BK24ac, binder concentration: 50 nM) worked out at 0.00661 ± 0.00032; in assay [1] (peptide modifications: H2BK20ac H2BK23ac H2BK24ac, binder concentration: 500 nM), 0.0168 ± 0.0019; in assay [2] (peptide modifications: H2BK20ac H2BK23ac H2BK24ac, binder concentration: 10 nM), 0.0274 ± 0.0038; in assay [2] (peptide modifications: H2BK20ac H2BK23ac H2BK24ac, binder concentration: 100 nM), 0.0204 ± 0.0078; in assay [3] (setting [7]), 0.00636 ± 0.0011; in assay [3] (setting [8]), 0.0024 ± 0.00011. The “peptide microarray binding signal” value in assay [4] (setting [7]) is 0.00204 ± 0.00015; in assay [4] (setting [8]), 0.00208 ± 8.4e-05.
With AVTKAQKKDGKKR [H2B 17-29 A V T Kac A Q Kac Kac D G Kac Kac R], the “peptide microarray binding signal” value in assay [1] (peptide modifications: H2BK20ac H2BK23ac H2BK24ac H2BK27ac H2BK28ac, binder concentration: 50 nM) came to 0.00442 ± 0.00034; in assay [1] (peptide modifications: H2BK20ac H2BK23ac H2BK24ac H2BK27ac H2BK28ac, binder concentration: 500 nM), 0.01 ± 0.0008; in assay [2] (peptide modifications: H2BK20ac H2BK23ac H2BK24ac H2BK27ac H2BK28ac, binder concentration: 10 nM), 0.00871 ± 0.00071; in assay [2] (peptide modifications: H2BK20ac H2BK23ac H2BK24ac H2BK27ac H2BK28ac, binder concentration: 100 nM), 0.0154 ± 0.0025; in assay [3] (setting [9]) it was 0.00208 ± 0.00036; in assay [3] (setting [10]), 0.00257 ± 0.0004. Also, the entries for the “peptide microarray binding signal” value in assay [4] (setting [9]) and in assay [4] (setting [10]) were 0.000936 ± 3.8e-05 and 0.00236 ± 0.00011, respectively.
AVTKAQKKDGKKR [H2B 17-29 A V T Kac A Q Kac K D G K Kac R]: the “peptide microarray binding signal” value turned out to be 0.00429 ± 0.00027 in assay [1] (peptide modifications: H2BK20ac H2BK23ac H2BK28ac, binder concentration: 50 nM); 0.00667 ± 0.00058 in assay [1] (peptide modifications: H2BK20ac H2BK23ac H2BK28ac, binder concentration: 500 nM); 0.0115 ± 0.00023 in assay [2] (peptide modifications: H2BK20ac H2BK23ac H2BK28ac, binder concentration: 10 nM); 0.0129 ± 0.0013 in assay [2] (peptide modifications: H2BK20ac H2BK23ac H2BK28ac, binder concentration: 100 nM); 0.00221 ± 0.00083 in assay [3] (setting [11]); 0.00097 ± 9.9e-06 in assay [3] (setting [12]). Further, the results for the “peptide microarray binding signal” value in assay [4] (setting [11]) and in assay [4] (setting [12]) were 0.000634 ± 2e-05 and 0.00104 ± 4.3e-05, respectively.
For AVTKAQKKDGKKR [H2B 17-29 A V T Kac A Q K Kac D G K K R], the “peptide microarray binding signal” value in assay [1] (peptide modifications: H2BK20ac H2BK23ac, binder concentration: 50 nM) was 0.00342 ± 3.7e-05; in assay [1] (peptide modifications: H2BK20ac H2BK23ac, binder concentration: 500 nM) it was 0.00562 ± 0.00013; in assay [2] (peptide modifications: H2BK20ac H2BK23ac, binder concentration: 10 nM) it was 0.00651 ± 0.00014; in assay [2] (peptide modifications: H2BK20ac H2BK23ac, binder concentration: 100 nM) it was 0.00468 ± 0.0004; in assay [3] (setting [13]) it was 0.00213 ± 0.0003; in assay [3] (setting [14]), 0.000685 ± 1.5e-05. Moreover, the “peptide microarray binding signal” value in assay [4] (setting [13]) was 0.000544 ± 1.7e-05; in assay [4] (setting [14]) it was 0.000865 ± 9e-06.
